Laboratory results reported in PubChem BioAssay (NCATS).
Unmarked numbers belong to inactive results. Calls follow the shape of the dose curve; as a rule, active = well fitted inhibition curve with a large enough effect; inconclusive = small, poorly fitted or top-dose-only effect; inactive = no such curve, though single readings can be large or run the other way. Inconclusive results are not listed.

Target: Single-stranded DNA cytosine deaminase (Homo sapiens) (UniProt Q9GZX7)
Test: Validation qHTS assay for inhibitors of Activation Induced Cytidine Deaminase (AID): AID signal (AID 1347429); also: % is scaled to controls: 0 for no effect and ±100 for the full control effect
Conditions: Recombinant AID, FRET ssDNA deamination with UDG, fluorescence; series mostly up to 115 µM; activity change, negative = inhibition: at the top concentration
Summary of the method: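 FRET deamination assay: 1 uM AID (4/3x stock) with UDG, compound up to 114 uM, then 250 nM DJC20/DJC23 substrate (4x stock) for 4 hr at room temperature. NaOH added, 30 min; fluorescence read 540/590 nm.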

Chain of Single-stranded DNA cytosine deaminase (Homo sapiens) (Q9GZX7 whole entry, looked up): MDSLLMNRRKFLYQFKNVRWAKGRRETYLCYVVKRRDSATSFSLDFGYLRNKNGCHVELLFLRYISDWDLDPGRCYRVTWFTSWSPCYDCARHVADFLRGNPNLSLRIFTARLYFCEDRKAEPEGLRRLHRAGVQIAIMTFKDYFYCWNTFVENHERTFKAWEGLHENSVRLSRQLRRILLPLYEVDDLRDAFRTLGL

| SMILES | activity change, negative = inhibition |
| --- | --- |
| c1ccc(C2CN3CCSC3=N2)cc1 (configuration not stated) | -1.35% |
| O=c1cc(-c2ccccc2)[nH]c2nc(Cl)ccc12 | 74% |
| COc1cc(C(O)C(=O)O)ccc1O (configuration not stated) | 13.7% |
| CC(C)[C@@H]1CC[C@@H](C)C[C@@H]1P(=O)(c1ccccc1)c1ccccc1 | 3.25% |
| Fc1ccc(CN(C2=NCCN2)c2c(Cl)cccc2Cl)cc1 | 2.75% |
| N#Cc1cc([N+](=O)[O-])c2sc(C(N)=O)[n+]([O-])c2c1 | 32.4% |
| N[C@H](C(=O)O)[C@H](Cc1ccccc1)C(=O)O | 12% |
| O=C(O)c1ccccc1Nc1cccc(OCc2ccc3ccccc3n2)c1 | -4.72% |
| O=c1ccn([C@@H]2O[C@H](COP(=O)(O)OP(=O)(O)O)[C@@H](O)[C@H]2O)c(=O)[nH]1 | 23.9% |
| CC[C@H](NC(=O)c1c(C)c(-c2ccccc2)nc2ccccc12)c1ccccc1 | 1.06% |
| O=[N+]([O-])c1cccc2cn[nH]c12 | 20.2% |
| Nc1nc2ccc(Cl)cc2c2nc(-c3ccco3)nn12 | 73% |
| O=C(O)C1=CCCN(CCON=C(c2ccccc2)c2ccccc2)C1 | 8.6% |
| CC(N)=NCCCC[C@@H](N)C(=O)O | 20.1% |
| CN(C)C(=O)/N=N/C(=O)N(C)C | 9.44% |
| NC(=O)CC[C@H](N)C(=O)O | 5.99% |
| c1ccc(C(NCc2cccnc2)(c2ccccc2)c2ccccc2)cc1 | 2.07% |
| CCCOC(=O)c1c(-c2ccccc2)nc(CC)c(C(=O)SCC)c1CCC | -3.14% |
| NCC(O)(CS(=O)(=O)O)c1ccc(Cl)cc1 (configuration not stated) | 1.08% |
| O=C(OCCN1CCOCC1)C1(c2ccccc2)CCCCC1 | 22.7% |
| Cc1ccc2c(c1)C(N1CCN(C)CC1)=Nc1cccnc1N2 | 14.1% |
| O=c1cc(-c2ccccc2F)[nH]c2cc3c(cc12)OCO3 | -2.26% |
| CC(=O)O[C@H]1CC2(C)[C@@H](C[C@@H](O)[C@H]3[C@@]4(C)CC[C@@H](O)[C@@H](C)[C@@H]4CC[C@@]32C)C1=C(CCC=C(C)C)C(=O)O (some centres not stated) | 2.71% |
| CN1CCN(c2nc3cc(C(F)(F)F)ccc3n3cccc23)CC1 | 11.3% |
| Cn1c(=O)c2c(nc(/C=C/c3cccc(Cl)c3)n2C)n(C)c1=O | -0.437% |
| Nc1ccc(N2C(=O)c3ccccc3C2=O)c(Cl)c1 | -0.284% |
| O=c1[nH]ccc2c(O)cccc12 | 47.7% |

Tested on: not listed separately
Test: Primary qHTS for inhibitors of La Crosse Virus (LACV) - induced cell death in SH-SY5Y cells (AID 1508616);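 also: top concentration of the series differs between compounds; 0% = infected DMSO wells and 100% = uninfected DMSO wells; higher means more rescue of cells from virus-induced death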
Conditions: SH-SY5Y LACV cytopathicity rescue, ATP luminescence, 6 d; series mostly up to 9.63 µM; activity change: at the top concentration
Summary of the method: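 SH-SY5Y cells (6000/well) plated 24 h, then given compounds by pin transfer and LACV at 0.01 MOI for 6 days at 37C. Viability measured by ATPLite luminescence, normalized to infected DMSO and uninfected DMSO.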

| SMILES | activity change |
| --- | --- |
| c1ccc(C2CN3CCSC3=N2)cc1 (configuration not stated) | 37.5% |
| COc1cc(C(O)C(=O)O)ccc1O (configuration not stated) | -3.55% |
| CC(C)[C@@H]1CC[C@@H](C)C[C@@H]1P(=O)(c1ccccc1)c1ccccc1 | 15.3% |
| Fc1ccc(CN(C2=NCCN2)c2c(Cl)cccc2Cl)cc1 | -3.44% |
| N[C@H](C(=O)O)[C@H](Cc1ccccc1)C(=O)O | 5.78% |
| Nc1ccc(-c2ccc3ccccc3n2)cc1 | -19.7% |
| O=C(O)c1ccccc1Nc1cccc(OCc2ccc3ccccc3n2)c1 | 12.1% |
| O=c1ccn([C@@H]2O[C@H](COP(=O)(O)OP(=O)(O)O)[C@@H](O)[C@H]2O)c(=O)[nH]1 | 39.1% |
| CC[C@H](NC(=O)c1c(C)c(-c2ccccc2)nc2ccccc12)c1ccccc1 | 68.8% |
| O=[N+]([O-])c1cccc2cn[nH]c12 | -7.64% |
| Cn1c(=O)c2[nH]c(-c3ccc(S(=O)(=O)O)cc3)nc2n(C)c1=O | -20.8% |
| CCCCCCCCCCCCCCSCC(=O)O | 8.44% |
| O=C(O)C1=CCCN(CCON=C(c2ccccc2)c2ccccc2)C1 | 0.209% |
| CC(N)=NCCCC[C@@H](N)C(=O)O | 3.2% |
| CN(C)C(=O)/N=N/C(=O)N(C)C | 20.2% |
| CC1=C(C(=O)O)N2C(=O)[C@@H](NC(=O)C(N)C3=CCC=CC3)[C@H]2SC1 (some centres not stated) | 36.8% |
| NC(=O)CC[C@H](N)C(=O)O | -4.69% |
| COc1cc(/C=C(\C#N)C(=O)Nc2nnc(C(F)(F)F)s2)ccc1OCc1ccc(C(F)(F)F)cc1C(F)(F)F | 75.2% |
| c1ccc(C(NCc2cccnc2)(c2ccccc2)c2ccccc2)cc1 | 16.3% |
| O=c1onc2n1-c1cc(Br)ccc1OC2 | 3.83% |
| CCCOC(=O)c1c(-c2ccccc2)nc(CC)c(C(=O)SCC)c1CCC | 6.16% |
| COc1cc(CNC(=O)CCCCCCC(C)C)ccc1O | -12.3% |
| NCC(O)(CS(=O)(=O)O)c1ccc(Cl)cc1 (configuration not stated) | 23.7% |
| O=C(OCCN1CCOCC1)C1(c2ccccc2)CCCCC1 | 2.02% |
| Cc1ccc2c(c1)C(N1CCN(C)CC1)=Nc1cccnc1N2 | -24% |
| CC(=O)O[C@H]1CC2(C)[C@@H](C[C@@H](O)[C@H]3[C@@]4(C)CC[C@@H](O)[C@@H](C)[C@@H]4CC[C@@]32C)C1=C(CCC=C(C)C)C(=O)O (some centres not stated) | 32.7% |
| Cn1c(=O)c2c(nc(/C=C/c3cccc(Cl)c3)n2C)n(C)c1=O | -17.3% |
| CC1CCN(CC[C@H]2CCCN2S(=O)(=O)c2cccc(O)c2)CC1 | 6.06% |
| Nc1ccc(N2C(=O)c3ccccc3C2=O)c(Cl)c1 | 4.18% |
| O=c1[nH]ccc2c(O)cccc12 | -1.15% |
